Test results taken from PubChem BioAssay AID2665 (Vanderbilt High Throughput Screening Facility, 2010).
The source made the active and inactive calls. How the calls were made is not given here.

target: Muscarinic acetylcholine receptor M1 (Rattus norvegicus) (UniProt P08482); assay: M5 positive allosteric modulators, analog testing, SAR follow-up, CHO cells, calcium, ACh EC10, single 30 µM (AID 2665); details: rat M1 potentiation, CHO calcium; at 30 µM; stronger effect = higher value;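 further: 100% = response to a maximal acetylcholine concentration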

SMILES	% ACh max response [%]
COc1cccc(CN2C(=O)C(=O)c3cc(OC(F)(F)F)ccc32)c1	28.6
O=C1C(=O)N(Cc2c(F)cccc2F)c2ccc(F)cc21	27.6
COc1ccc(-c2ccc(CN3C(=O)C(=O)c4ccccc43)cc2)cc1	20.1
O=C1C(=O)N(Cc2ccccc2F)c2ccccc21	38.9
O=C1C(=O)N(Cc2ccccc2F)c2ccc(F)cc21	40.1
COc1cccc(CN2C(=O)C(=O)c3cccc(Cl)c32)c1	46.9
COc1ccc(CN2C(=O)C(=O)c3cc(F)ccc32)cc1	41.1
Cc1ccccc1CN1C(=O)C(=O)c2cccc(F)c21	30.2
Cc1ccccc1CN1C(=O)C(=O)c2ccccc21	43.2
O=C1C(=O)N(Cc2ccc(OC(F)(F)F)cc2)c2c(Cl)ccc(Cl)c21	16
O=C1C(=O)N(Cc2ccc(OC(F)(F)F)cc2)c2c(Cl)cccc21	43.6
Cc1ccc2c(c1)C(=O)C(=O)N2Cc1ccccc1C(F)(F)F	17.8
O=C1C(=O)N(Cc2ccc(F)cc2F)c2ccccc21	44.8
O=C1C(=O)N(Cc2ccc(C(F)(F)F)cc2)c2ccc(Cl)cc21	44.1
COc1ccc(CN2C(=O)C(=O)c3cc(C)ccc32)cc1	14.1
O=C1C(=O)N(Cc2c(F)cccc2F)c2ccc(OC(F)(F)F)cc21	13.6
O=C1C(=O)N(Cc2ccc(-c3ccc(Cl)nc3)cc2)c2ccccc21	37.1
O=C1C(=O)N(Cc2ccc(Br)cc2)c2c(F)cccc21	62.7
COc1cccc(CN2C(=O)C(=O)c3cccc(F)c32)c1	51.1
Cc1ccccc1CN1C(=O)C(=O)c2cccc(Cl)c21	32.8
Cc1ccc2c(c1)C(=O)C(=O)N2Cc1ccc(Br)cc1F	22.3
O=C1C(=O)N(Cc2c(F)cccc2F)c2ccc(Cl)cc21	27.3
O=C1C(=O)N(Cc2ccc(OC(F)(F)F)cc2)c2ccccc21	54.7
Cc1ccccc1CN1C(=O)C(=O)c2cc(F)ccc21	37.7

target: Muscarinic acetylcholine receptor M5 (Homo sapiens) (UniProt P08912); assay: as above; details: CHO hM5 calcium flux, ACh EC10 potentiation; at 30 µM; stronger effect = higher value
Sequence (P08912 whole entry, looked up): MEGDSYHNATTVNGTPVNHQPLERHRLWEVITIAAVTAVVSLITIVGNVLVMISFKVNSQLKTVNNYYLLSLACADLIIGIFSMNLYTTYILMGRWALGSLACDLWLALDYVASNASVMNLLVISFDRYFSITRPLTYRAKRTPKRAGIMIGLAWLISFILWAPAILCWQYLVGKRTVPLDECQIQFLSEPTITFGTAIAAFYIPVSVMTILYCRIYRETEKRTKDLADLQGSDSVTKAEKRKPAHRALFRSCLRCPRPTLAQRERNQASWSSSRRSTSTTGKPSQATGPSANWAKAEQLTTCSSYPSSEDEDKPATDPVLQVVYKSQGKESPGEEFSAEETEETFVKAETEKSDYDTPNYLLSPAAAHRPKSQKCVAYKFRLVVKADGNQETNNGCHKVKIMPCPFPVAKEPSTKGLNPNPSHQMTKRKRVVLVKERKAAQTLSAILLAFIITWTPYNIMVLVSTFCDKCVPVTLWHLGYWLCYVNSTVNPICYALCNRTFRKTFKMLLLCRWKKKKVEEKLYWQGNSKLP

SMILES	% ACh max response
O=C1C(=O)N(Cc2ccc(-c3ccccc3)cc2)c2ccc(OC(F)(F)F)cc21	82.7% (active)
COc1cccc(CN2C(=O)C(=O)c3cc(OC(F)(F)F)ccc32)c1	70.1% (active)
O=C1C(=O)N(Cc2ccc(-c3cc(F)ccc3F)cc2)c2ccc(OC(F)(F)F)cc21	80.9% (active)
O=C1C(=O)N(Cc2c(F)cccc2F)c2ccc(F)cc21	31.1% (inactive)
COc1ccc(-c2ccc(CN3C(=O)C(=O)c4ccccc43)cc2)cc1	30.8% (inactive)
CCCOc1ccc(-c2ccc(CN3C(=O)C(=O)c4cc(OC(F)(F)F)ccc43)cc2)cc1	31.8% (inactive)
O=C1C(=O)N(Cc2ccccc2F)c2ccccc21	24.5% (active)
O=C1C(=O)N(Cc2ccccc2F)c2ccc(F)cc21	46.2% (active)
COc1cccc(CN2C(=O)C(=O)c3cccc(Cl)c32)c1	38.7% (active)
COc1ccc(CN2C(=O)C(=O)c3cc(F)ccc32)cc1	38.3% (active)
Cc1ccccc1CN1C(=O)C(=O)c2cccc(F)c21	27.5% (inactive)
Cc1ccccc1CN1C(=O)C(=O)c2ccccc21	36.3% (active)
O=C1C(=O)N(Cc2ccc(OC(F)(F)F)cc2)c2c(Cl)ccc(Cl)c21	23.2% (inactive)
O=C1C(=O)N(Cc2ccc(-c3ccsc3)cc2)c2ccc(OC(F)(F)F)cc21	92.3% (active)
O=C1C(=O)N(Cc2ccc(-c3ccc(Cl)cc3)cc2)c2ccc(OC(F)(F)F)cc21	45.5% (active)
O=C1C(=O)N(Cc2ccc(OC(F)(F)F)cc2)c2c(Cl)cccc21	72.3% (active)
Cc1ccc2c(c1)C(=O)C(=O)N2Cc1ccccc1C(F)(F)F	30.6% (inactive)
O=C1C(=O)N(Cc2ccc(F)cc2F)c2ccccc21	40.4% (active)
O=C1C(=O)N(Cc2ccc(-c3ccc(F)nc3)cc2)c2ccc(OC(F)(F)F)cc21	78.8% (active)

SMILES	% ACh max response
COc1ccc(-c2ccc(CN3C(=O)C(=O)c4cc(OC(F)(F)F)ccc43)cc2)cc1	46% (active)
O=C1C(=O)N(Cc2ccc(C(F)(F)F)cc2)c2ccc(Cl)cc21	67.4% (active)
COc1ccc(CN2C(=O)C(=O)c3cc(C)ccc32)cc1	21.2% (inactive)
O=C1C(=O)N(Cc2c(F)cccc2F)c2ccc(OC(F)(F)F)cc21	29.8% (inactive)
O=C1C(=O)N(Cc2ccc(-c3ccc(Cl)nc3)cc2)c2ccccc21	47.8% (active)
O=C1C(=O)N(Cc2ccc(Br)cc2)c2c(F)cccc21	51.7% (active)
COc1cccc(CN2C(=O)C(=O)c3cccc(F)c32)c1	52% (active)
Cc1ccccc1CN1C(=O)C(=O)c2cccc(Cl)c21	32.6% (inactive)
Cn1cc(-c2ccc(CN3C(=O)C(=O)c4cc(OC(F)(F)F)ccc43)cc2)cn1	86.8% (active)
Cc1ccc2c(c1)C(=O)C(=O)N2Cc1ccc(Br)cc1F	27.8% (inactive)
O=C1C(=O)N(Cc2c(F)cccc2F)c2ccc(Cl)cc21	31.8% (inactive)
O=C1C(=O)N(Cc2ccc(OC(F)(F)F)cc2)c2ccccc21	60.5% (active)
O=C1C(=O)N(Cc2ccc(-c3ccc(Cl)nc3)cc2)c2ccc(OC(F)(F)F)cc21	88.2% (active)
O=C1C(=O)N(Cc2ccc(-c3ccc(Cl)c(Cl)c3)cc2)c2ccc(OC(F)(F)F)cc21	73.5% (active)
COc1ccccc1-c1ccc(CN2C(=O)C(=O)c3cc(OC(F)(F)F)ccc32)cc1	72.6% (active)
O=C1C(=O)N(CCc2ccc(Br)cc2)c2ccc(OC(F)(F)F)cc21	81.1% (active)
COc1ccc(CCN2C(=O)C(=O)c3cc(OC(F)(F)F)ccc32)cc1	88.3% (active)
Cc1ccccc1CN1C(=O)C(=O)c2cc(F)ccc21	40.8% (active)
